Source: PubChem
Hits are enriched below; roughly 1.1% of the tested compounds scored in any of these assays.
FBPA Giardia inh – Giardia lamblia aldolase inhibition; Potency, µM (top dose mostly 59.6 µM), hits mostly inhibitors; A8B2U2; purified Giardia FBPA; 290,000 compounds, 0.71% hits; further: nearly all actives have a fitted effect of over 55% in size
Target sequence (A8B2U2 whole entry, looked up): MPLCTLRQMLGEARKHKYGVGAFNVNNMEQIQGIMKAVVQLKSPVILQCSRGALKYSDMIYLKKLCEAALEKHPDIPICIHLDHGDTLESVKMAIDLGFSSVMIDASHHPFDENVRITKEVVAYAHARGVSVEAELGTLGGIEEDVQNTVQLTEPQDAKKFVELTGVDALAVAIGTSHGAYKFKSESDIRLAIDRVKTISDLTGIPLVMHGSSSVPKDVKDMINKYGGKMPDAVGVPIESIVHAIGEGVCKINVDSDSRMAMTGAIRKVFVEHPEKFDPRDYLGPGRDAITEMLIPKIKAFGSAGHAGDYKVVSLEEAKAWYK
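Giardia FBPA (40 nM reagent) was preincubated 10 min at RT with compound (up to 57.5 uM final), then substrate plus GAPDH/TPI/NAD/arsenate coupling system with diaphorase/resazurin was added; resorufin fluorescence (525/598 nm) was read after 20 min.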
SARS PLP yeast – inhibitors of SARS-CoV papain-like protease in yeast. S. cerevisiae expressing SARS-CoV PLpro, growth rescue. Potency, µM (top dose mostly 32.9 µM), actives largely listed as activators. 330,000 compounds, 0.19% hits. AID 485353; calls by dose curve; further: nearly all actives have a fitted effect of over 55% in size
AmpC inh detg – inhibitors of E. coli AmpC beta-lactamase with detergent | AmpC hydrolysis of nitrocefin, absorbance 480 nm, 0.01% Triton | 370,000 compounds, 0.041% hits | Potency, µM (top dose mostly 114 µM), most hits filed as inhibitors | AID 485294 | P00811; further: nearly all actives have a fitted effect of over 25% in size
Target sequence (P00811 whole entry, looked up): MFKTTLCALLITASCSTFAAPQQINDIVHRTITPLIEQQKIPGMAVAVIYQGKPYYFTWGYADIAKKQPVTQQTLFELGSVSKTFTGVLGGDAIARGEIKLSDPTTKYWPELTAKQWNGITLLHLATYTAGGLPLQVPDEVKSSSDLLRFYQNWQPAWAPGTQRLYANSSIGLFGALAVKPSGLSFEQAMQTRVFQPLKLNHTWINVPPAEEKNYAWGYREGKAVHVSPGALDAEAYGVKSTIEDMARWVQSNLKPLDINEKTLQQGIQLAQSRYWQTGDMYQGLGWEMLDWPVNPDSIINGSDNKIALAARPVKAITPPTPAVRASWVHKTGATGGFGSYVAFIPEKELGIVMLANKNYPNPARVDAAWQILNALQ
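AmpC (5.3 nM in the dispensed reagent) in 20 mM phosphate pH 7.0 with 0.01% (detergent screen) or 0.0001% Triton X-100 was preincubated with compounds for 15 min at room temperature. Nitrocefin was then added from an 800 uM solution, and hydrolysis was followed at 480 nm.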
AmpC no deterg – AmpC beta-lactamase inhibition without detergent; P00811; AmpC nitrocefin hydrolysis, absorbance 480 nm, 0.0001% Triton; Potency, µM (series often up to 57.1 µM), hits mostly inhibitors; 330,000 compounds, 0.52% hits; further: nearly all actives have a fitted effect of over 20% in size
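AmpC (5.3 nM in the dispensed reagent) in 20 mM phosphate pH 7.0 with 0.01% (detergent screen) or 0.0001% Triton X-100 was preincubated with compounds for 15 min at room temperature. Nitrocefin was then added from an 800 uM solution, and hydrolysis was followed at 480 nm.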
Of the large screens only hits and unclear results are named; the others gave an inactive call. Unless noted, the call rests on the fitted dose curve; in most records, active means well fitted curve in the direction sought with a large enough effect; inconclusive means small, poorly fitted or top-dose-only effect, or another doubt; inactive means no such curve, though single readings can be large; an effect the other way counts as inactive or inconclusive.

O=C(Nc1ncccn1)c1cc([N+](=O)[O-])cc([N+](=O)[O-])c1	none
CC1CC=CC2C1C(=O)N(Cc1ccccc1)C2c1ccc2ccccc2c1Br (configuration not stated)	none (no result: SARS PLP yeast, AmpC inh detg, AmpC no deterg)
O=S(=O)(c1ccc2nc(-c3ccco3)c(-c3ccco3)nc2c1)N1CCOCC1	FBPA Giardia inh 2.5µM
COc1ccc(/C=C/c2nc(C#N)c(N3CCCCC3)o2)cc1OC	none (no result: FBPA Giardia inh, SARS PLP yeast, AmpC no deterg)
Cc1nn(-c2ccccc2)c2nc(N)c(C#N)c(-c3ccc(O)c(O)c3)c12	none
Cc1ccc(Sc2ccccc2CN(C)C)c(N)c1	none (no result: SARS PLP yeast, AmpC inh detg, AmpC no deterg)
CCCN1CCC(=O)N(C(CSc2ccc(OC)cc2)CC(C)C)CC1 (configuration not stated)	none (no result: SARS PLP yeast, AmpC inh detg, AmpC no deterg)
Cc1cc(NC(=O)c2sc(Nc3ccc(F)c(Cl)c3)nc2N)no1	AmpC no deterg 20µM
Cc1[nH]c(=S)c(C#N)c(-c2ccccc2)c1C(=O)Nc1ccccc1	FBPA Giardia inh inconclusive
Cc1ccc2c(c1)c(CC(NC(=O)c1ccccc1Oc1ccccc1)C(=O)O)cn2C(=O)OCc1ccccc1 (configuration not stated)	none (no result: SARS PLP yeast, AmpC inh detg, AmpC no deterg)
O=C(O)c1ccc2nc(-c3ccco3)c(-c3ccco3)nc2c1	FBPA Giardia inh 6.3µM
CNCc1ccccc1Sc1ccc(O)c(O)c1	FBPA Giardia inh 2.5µM, AmpC inh detg inconclusive
CCCn1c(SCC(=O)N2c3ccccc3Sc3ccccc32)nc2c1c(=O)n(C)c(=O)n2C	none
CCCCc1ccc(NC(=O)CSCc2cc(=O)[nH][nH]2)cc1	AmpC no deterg 17.8µM
OC1OC[C@H](O)[C@H](O)[C@H]1O (some centres not stated)	none (no result: SARS PLP yeast, AmpC inh detg, AmpC no deterg)
Cc1cc(NC(=O)CSc2cn(CCNC(=O)c3ccc(Cl)cc3)c3ccccc23)no1	SARS PLP yeast inconclusive, AmpC no deterg 10µM
Cc1cc2c(s1)c(C#N)c(C(=O)NCc1ccccc1F)n2C	none (no result: FBPA Giardia inh)
CCOC(=O)N1CCC(NC(=O)c2ccc(CO)c(C(=O)NC3CCN(C(=O)OCC)CC3)c2)CC1	AmpC inh detg inconclusive
CCN(CC)CCC(c1ccc(N(C)C)cc1)c1c(OC)cc(OC)c2c1OC(=O)CC2c1ccc(N(C)C)cc1 (configuration not stated)	none (no result: SARS PLP yeast, AmpC inh detg, AmpC no deterg)
CSCC[C@H](NC(=O)[C@H](CC(C)C)N1CCC(NC(=O)[C@@H](NC(=O)[C@H](Cc2ccccc2)NC(=O)[C@H](CO)NC(=O)[C@H](CC(=O)O)NC(=O)[C@@H](N)CCCCN)C(C)C)C1=O)C(N)=O (some centres not stated)	none (no result: SARS PLP yeast, AmpC inh detg, AmpC no deterg)
Cc1cc(NC(=O)c2sc(Nc3cccc(C(F)(F)F)c3)nc2N)no1	AmpC inh detg inconclusive
COc1cc2cccc(OC)c(=O)c2c(O)c1OC	AmpC inh detg inconclusive
CC(=O)c1ccc(NC(=O)CC2Nc3cccc4cccc(c34)NC2=O)cc1 (configuration not stated)	FBPA Giardia inh inconclusive, AmpC inh detg inconclusive, AmpC no deterg 15.8µM
Cc1csc(C(=O)O)c1-n1cccc1	AmpC no deterg 0.282µM
CC(C)C[C@H](NC(=O)[C@H](CO)NC(=O)[C@H](C)NC(=O)[C@H](CCCN=C(N)N)NC(=O)[C@H](CCCN=C(N)N)NC(=O)[C@@H](N)CC(C)C)C(=O)NCC(=O)O	none (no result: SARS PLP yeast, AmpC inh detg, AmpC no deterg)
Cc1ccc(SCc2[nH]nc3c2C2(CCSCC2)C(C#N)=C(N)O3)cc1	AmpC no deterg 28µM
O=C(Nc1nccs1)c1ccc(-c2ccc(F)c(Cl)c2)o1	AmpC no deterg 25µM (no result: FBPA Giardia inh)
COc1ccc(/C=C/C(=O)CC(=O)/C=C/c2cccc(O)c2OC)cc1O	none (no result: SARS PLP yeast, AmpC inh detg, AmpC no deterg)
O=C(O)c1ccccc1-c1c2cc(Br)c(=O)cc-2oc2[c]([Hg])c(O)c(Br)cc12	FBPA Giardia inh 22.3µM (no result: SARS PLP yeast, AmpC inh detg, AmpC no deterg)
COc1cccc(CN2CC34CC(c5ccc(C(C)=O)cc5)C(CC3S2(=O)=O)O4)c1 (configuration not stated)	none (no result: SARS PLP yeast, AmpC inh detg, AmpC no deterg)
COc1ccc(C(=O)c2coc3ccc(O)c(CN4CCCCC4)c23)cc1	AmpC no deterg 39.8µM
Cc1cc(C)c(NC(=O)CSc2nc3c(c(=O)n2C)SC(C)C3)c(C)c1 (configuration not stated)	AmpC no deterg 3.16µM
Clc1cccc(Cl)c1-c1nnc2ccc(N3CCOCC3)nn12	AmpC no deterg 0.501µM
Cc1nc(-n2ncc(C#N)c2N)c2c3c(sc2n1)CCC3	AmpC inh detg inconclusive
COC(=O)C1=C(C(=O)OC)[C@@H]2N(C)c3ccc(OC)cc3[C@@]23C[C@@H](C(=O)OC)N(S(=O)(=O)c2ccc(C#N)cc2)C3=N1	none (no result: SARS PLP yeast, AmpC inh detg, AmpC no deterg)
O=[N+]([O-])c1cc(-c2ncccn2)c([N+](=O)[O-])s1	FBPA Giardia inh 16µM
CCc1ccc(S(=O)(=O)/N=C2\C=CC(=O)c3ccccc32)cc1	FBPA Giardia inh 7.1µM, AmpC no deterg 16µM
CCOc1ccc(C(=O)NCCn2cc(SCC(=O)Nc3cc(C)on3)c3ccccc32)cc1	none
O=C(c1ccc2nc(-c3ccco3)c(-c3ccco3)nc2c1)N1CCC2(CC1)OCCO2	FBPA Giardia inh 7.1µM
COc1cc(OC)cc(C(=O)Nc2ccc(S(=O)(=O)N3CCCCC3c3cccnc3)cc2)c1 (configuration not stated)	none (no result: FBPA Giardia inh, SARS PLP yeast, AmpC no deterg)
COCCCNC(=S)NC1CC2CCCC(C1)N2Cc1ccco1 (configuration not stated)	AmpC no deterg 1.8µM
Cc1ccc(-c2cc(C(F)F)n3ncc(C(=O)N4CCN(c5ccccn5)CC4)c3n2)cc1	AmpC no deterg 11.2µM
Cc1nn(-c2ccc(F)cc2)c2nc(N)c(C#N)c(-c3ccc(O)c(O)c3)c12	AmpC no deterg 14.1µM
Cc1ccc(N/N=C(\C#N)C(N)=S)c(C)c1	AmpC no deterg 3.5µM
CCCc1nc(SCC(=O)N2CCC(Cc3ccccc3)CC2)c2c(=O)n(C)c(=O)n(C)c2n1	AmpC inh detg inconclusive, AmpC no deterg 3.55µM
O=S(=O)(c1ccc2ccccc2c1)N1CCOCC1	none
CCOc1ccc(S(=O)(=O)N(CC(=O)N/N=C/c2ccc(-c3ccc([N+](=O)[O-])cc3)o2)c2ccccc2)cc1	AmpC no deterg 13µM
O=C(/C(=N\Nc1ccc([N+](=O)[O-])cc1)Sc1nnnn1-c1ccccc1)c1ccccc1	AmpC inh detg inconclusive, AmpC no deterg inconclusive
O=C(Nc1ccncc1)Nc1ccc(Br)cc1Cl	AmpC inh detg inconclusive, AmpC no deterg 7.9µM
O=c1c(O)c(-c2ccc(O)c(O)c2)oc2c(O)c(O)cc(O)c12	FBPA Giardia inh 7.06µM (no result: SARS PLP yeast, AmpC inh detg, AmpC no deterg)
CNC(=S)NC1CC2CCCC(C1)N2Cc1ccco1 (configuration not stated)	none
O=S(=O)(c1ccc(-c2csc(Nc3ccc(Br)cc3)n2)cc1)N1CCCC1	none
Oc1ccc(N=Cc2ccc(O)c(O)c2)cc1	FBPA Giardia inh 1.58µM
CCOc1ccc(N(C(=O)OC(C)(C)C)C(=O)c2ccc(O[Si](C)(C)C(C)(C)C)cc2)c(I)c1	none (no result: SARS PLP yeast, AmpC inh detg, AmpC no deterg)
O=C(Nc1ccc(F)cc1)c1cc(S(=O)(=O)N2CCCCC2)cs1	AmpC no deterg 22.4µM
CCCn1c(SCC(=O)N2CCCc3ccccc32)nc2c1c(=O)n(C)c(=O)n2C	AmpC inh detg 35.5µM
